The list is not random: actives were taken first. Their share in the collection is about 7.2%.
LASV entry inh = qHTS for Inhibitors of binding or entry into cells for Lassa Virus | Lassa virus pseudotype entry inhibition, cell reporter | Potency, µM (titrated, usually from 37.9 µM), actives largely listed as inhibitors | hit rate 1.2% among 300,000 | AID 540256, 2011; calls by dose curve; tested in HEK293 cells; note: nearly all actives have a fitted effect of over 50% in size
HCV inh = qHTS Assay for Inhibitors of Hepatitis C Virus (HCV) | Potency, µM (doses to about 41.8 µM), hits mostly inhibitors | Huh7.5.1 HCVcc-Cre infection, luciferase reporter, 44 h | hit rate 3.4% among 340,000
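After 44 h co-culture of compound, cells and HCVcc-Cre (~0.5 moi), substrate is added for 15 min at room temperature and luciferase measured over 15 sec. Cells were seeded at 1,000/well and pre-cultured 4 h.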
Sm TGR inh = qHTS Assay for the Inhibitors of Schistosoma Mansoni Peroxiredoxins; AID 485364, 2010; Schistosoma mansoni thioredoxin glutathione reductase (TGR), Q962Y6; hit rate 3% among 360,000; purified TGR, DTNB reduction, TNB absorbance 405 nm; Potency, µM (highest dose often 114 µM), actives largely listed as inhibitors; note: nearly all actives have a fitted effect of over 60% in size
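TGR 20 nM + NADPH 100 uM (dispensed conc.), cpd preinc 15 min RT; start with NADPH (500 uM addition) then DTNB (15 mM addition). Kinetic TNB absorbance, 405 nm filter. Four-parameter Hill fit across titration.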
Marburg entry inh = qHTS for inhibitors of binding or entry into cells for Marburg Virus. Marburg virus pseudotyped entry inhibition, cell reporter. Potency, µM (top dose mostly 37.8 µM), usual class: inhibitors. hit rate 1.8% among 300,000. AID 540276, 2011; calls by dose curve; tested in HEK293 cells
FMDV antiviral = High Throughput Screening for Foot and Mouth Disease Virus Antivirals; FMDV antiviral cell-based qHTS; AID 1159524, 2015; Potency, µM (titrated, usually from 57.9 µM), usual class: inhibitors; hit rate 1.2% among 410,000; calls by dose curve; tested in HEK293T cells; note: read-out not given here; nearly all actives have a fitted effect of over 45% in size
RE007 growth inh = qHTS Assay for Inhibitors of the HIV-1 protein Vpr. Potency, µM (top dose mostly 92.2 µM), actives largely listed as inhibitors. hit rate 0.21% among 360,000. S. pombe RE007 Vpr strain, BacTiter-Glo ATP luminescence, 24 h; active = well fitted falling curve with a large enough effect; inconclusive = small, poorly fitted or top-dose-only effect; inactive = no such curve, though single readings can be large or run the other way; note: nearly all actives have a fitted effect of over 50% in size
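Fission yeast strain RE007, carrying one chromosomally integrated HIV-1 vpr copy, was seeded at OD 0.01 in PMG+AL medium with 23 nL pinned compound. After 24 h at 30 °C and 99% humidity, viability was read by BacTiter-Glo luminescence.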
A number is an active result; n = inactive; u = inconclusive; x = no result shown. Unless noted, calls come from the whole dose curve; as a rule, active = well fitted curve in the direction sought with a large enough effect; inconclusive = small, poorly fitted or top-dose-only effect, or another doubt; inactive = no such curve, though single readings can be large; an effect the other way counts as inactive or inconclusive.

SMILES	LASV entry inh	HCV inh	Sm TGR inh	Marburg entry inh	FMDV antiviral	RE007 growth inh
Cc1nc2c(c(C)nn2-c2ccccc2)c(C)c1CCC(=O)Nc1ccc(CN2CCCC2)cc1	u	u	n	10µM	n	n
Cc1ccc(S(=O)(=O)C(CNC(=O)c2ccc(C(F)(F)F)cc2)c2ccco2)cc1 (stereo unspecified)	n	x	u	x	n	x
CCCCOC(=O)/C=C\C(=O)NC(N)=O	u	u	u	u	28µM	n
Cc1ccc(Cl)cc1N1CCN(CCCNC(=O)C2COc3ccccc3C2)CC1 (stereo unspecified)	n	x	n	x	u	x
O=C(NCC(c1ccco1)S(=O)(=O)c1ccc(Cl)cc1)c1ccc(C(F)(F)F)cc1 (stereo unspecified)	u	x	0.891µM	x	u	x
O=C(NCC1CCCO1)c1nn2c(C(F)(F)F)cc(-c3ccc(Br)o3)nc2c1Br (stereo unspecified)	n	u	15.8µM	n	n	n
CCN(CC)c1ccc(/C=N/NC(=S)NCc2ccc(OC)cc2)cc1	3.66µM	u	n	u	n	n
Cc1cc(C(=O)CSc2nnc(N)s2)c(C)n1Cc1cccs1	0.35µM	u	n	1.6µM	n	n
O=[N+]([O-])c1ccc(Cl)c(/C=N/Nc2nc(N3CCOCC3)nc(N3CCOCC3)n2)c1	n	u	n	0.052µM	n	n
COc1cccc(-c2cc(C(=O)Nc3cccc(O)c3)no2)c1	6.5µM	n	n	4.6µM	n	n
c1ccc(-c2csc(Nc3ccc4c(c3)OCCO4)n2)cc1	10µM	n	n	u	n	n
CCCCCCN1C[C@H](O)[C@@H](n2cc(-c3ccc(F)cc3)nn2)C[C@H]1c1ccccc1	16µM	x	x	x	x	x
N#Cc1c(NC(=O)CSc2ncc(-c3ccccc3)n2CC2CCCO2)sc2c1CCCC2 (stereo unspecified)	7.3µM	11.2µM	n	5.17µM	n	n
COc1ccc(CCNC(=O)c2ccc(OCc3c(C)noc3C)c(OC)c2)cc1	u	n	x	n	n	n
O=C(Cn1c(=O)c2cccn2c2ccc(F)cc21)N1CCN(c2ccccc2)CC1	n	x	u	x	n	x
CCC(C)CN1C(=O)NC(c2ccccc2)C(C(=O)OC)=C1C (stereo unspecified)	u	x	x	n	x	x
Cc1ccc(Cl)c(OCC(=O)Nc2ccc3c(c2)OCCO3)c1	n	10µM	n	u	n	n
Cc1ccc(NC(=O)Cn2c(=O)oc3cc(S(=O)(=O)N4CCC(C)CC4)ccc32)cc1Cl	n	x	n	n	n	x
CCc1nn(Cc2cc(C)ccc2C)c(=O)c2cc3cc(C)ccc3n12	x	x	n	n	n	x
CCC(=O)N1CCc2cc(S(=O)(=O)NCCC(=O)NC(C)c3ccccc3)ccc21 (stereo unspecified)	n	x	n	n	n	x
COc1ccc(Cl)cc1NC(=O)CSc1nc(Nc2ccccc2)nc(N2CCOCC2)n1	x	11.2µM	n	x	u	n
CN1CCN(Cc2ccc(-c3ccc(Cl)cc3)o2)CC1	n	14.1µM	u	u	n	n
COc1ccc(/C=C/C(=O)N/C(=C\c2ccco2)C(=O)NCCc2nc3ccccc3[nH]2)cc1	n	n	n	n	n	n
Cc1cccn2c(=O)cc(COc3ccc(NC(=O)C(C)Oc4ccccc4)cc3)nc12 (stereo unspecified)	n	x	n	x	n	x
C#CC1(O)C(OC)=CC2C(=O)C1C(c1ccccc1)C2C (stereo unspecified)	u	x	x	n	x	x
SMILES	LASV entry inh	HCV inh	Sm TGR inh	Marburg entry inh	FMDV antiviral	RE007 growth inh
CC1=C(C(=O)NC2CCCc3c2cnn3-c2cccc(C)c2C)OCCO1 (stereo unspecified)	u	3.5µM	n	u	u	n
COc1ccc(NC(=O)CSc2nc(-c3cc(OC)c(OC)c(OC)c3)[nH]c2-c2ccc(F)cc2)cc1	n	x	n	u	n	x
COc1cccc(C2(CC(=O)N3CCCCC3CO)CC(=O)N(C)C2=O)c1 (stereo unspecified)	x	x	x	x	n	x
CC(=O)c1sc(-c2ccc(Cl)cc2)nc1C	u	n	n	u	n	n
COC(=O)c1ccc(NC(=O)c2cn(-c3ccccc3)nc2-c2ccncc2)cc1	n	u	n	13µM	u	n
CCCCOc1ccc(C(=O)N2CCC(C)CC2)cc1	u	n	n	n	n	n
COc1cc(OC)c(OC)cc1C#N	x	n	n	x	n	n
CCC(CC)C(=O)Nc1ccccc1SCc1cc(=O)c2cccc(C)c2[nH]1	n	x	n	x	n	x
COc1ccc(-c2nc(CN3CCC(C(=O)NCc4ccc(F)cc4)CC3)c(C)o2)cc1OC	n	x	n	n	n	x
CCN1CCN(CC(=O)c2cc(Cl)ccc2Cl)CC1	x	n	17.8µM	x	n	n
CC1CCN(S(=O)(=O)c2ccc3c(c2)N(CC(=O)NC(C)C)C(=O)CO3)CC1	n	x	n	x	n	x
COc1cc(C(O)c2nc3ccccc3s2)cc(OC)c1OC (stereo unspecified)	x	7.08µM	n	x	u	n
Cc1cc(C)c(CN2CCN(CCCn3ccc(NC(=O)OCc4ccccc4)nc3=O)CC2)c(C)c1	x	7.94µM	x	x	u	n
COc1ccccc1C=NNC(=O)NN=Cc1ccccc1OC	n	u	x	n	n	n
COC(=O)Cc1ccc(NC(=O)c2ccc(C(C)(C)C)cc2)cc1	6.5µM	2.5µM	n	u	10µM	n
CCc1nnc(NC(=O)c2nc(S(=O)(=O)Cc3cccc(C)c3)ncc2Cl)s1	u	11.2µM	15.8µM	u	4.47µM	n
CCOc1ccccc1CNC(=O)C1CCN(c2nnc(C)c3c(C)n(-c4ccc(C)cc4)nc23)CC1	n	11µM	n	x	u	n
COc1ccc(/C=N/NC(=O)c2ccccc2O)cc1Cn1cc([N+](=O)[O-])cn1	x	n	n	x	n	n
Cc1cc(Nc2cccc(F)c2)nc(N2CCOCC2)n1	x	3.5µM	n	x	n	n
COc1ccc(N(CC(=O)Nc2ccccc2C)S(=O)(=O)c2ccccc2[N+](=O)[O-])c(OC)c1	u	n	n	n	n	n
CCN1CCN(c2ccc(NC(=O)c3ccc(Cl)c(S(=O)(=O)N4CCCC4)c3)cc2)CC1	u	18µM	n	u	u	n
N#C/C(=C\c1cn[nH]c1-c1ccccc1)C(=O)NC1CCCCCC1	n	25µM	n	u	n	n
COc1cc(CNCCc2c[nH]c3ccccc23)cc(OC)c1OC	x	x	x	x	n	n
COc1cccc(NC(=O)Nc2cccn(Cc3ccc(C)cc3)c2=O)c1	u	11µM	n	u	u	n
CC1CCCCN1C(=O)CSc1nnc2c(n1)[nH]c1ccccc12 (stereo unspecified)	u	n	n	n	n	n
CCN(CC)C(=O)c1sc(NC(=O)Cc2cccs2)c(C#N)c1C	n	n	n	n	n	n
Cc1ccccc1NC(=O)c1sc2nc3c(cc2c1N)CCCC3	n	x	n	u	n	x
C=CC[C@@](C(C)=O)(C(=O)OC)[C@@H](NC(=O)OC)c1ccccc1	x	x	x	n	x	x
Cc1ccc(S(=O)(=O)Oc2ccccc2)cc1	n	n	x	n	n	n
CCOc1ccc(CN(C)c2nc(-c3cccnc3)nc3ccccc23)cc1OC	x	u	n	u	25.1µM	n

From PubChem BioAssay
